From PubChem BioAssay (NCATS) come the findings set out here.

Each structure is given as a SMILES string. Where “and” joins values, the source holds several entries; their conditions need not be identical. Identical values can stand only once. Results filed as inconclusive are left out. Calls of active or inactive are those of the source. Unless noted, calls come from the whole dose curve; as a rule, active = well fitted curve in either direction with a large enough effect (not every such curve was filed as active); inconclusive = small, poorly fitted or top-dose-only effect, or another doubt; inactive = flat fitted curve, though single readings scatter.

Assay [1] concerns the target Androgen receptor (Homo sapiens) (UniProt P10275). The assay can be described thus: qHTS assay for small molecule agonists of androgen receptor signaling (AID 588515; active = well fitted curve in the direction sought with a large enough effect in the signal ratio, with a control signal flat; the % refers to the signal ratio; note: % is set by controls: 0 for no effect and ±100 for the full control effect). As to conditions: AR-UAS-bla HEK293, beta-lactamase ratio, agonist 16 h; stronger effect = higher value. The procedure, abridged: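 Stimulation of an AR-responsive β-lactamase reporter in GripTite HEK293 cells was measured after 16 h compound exposure at 37 °C, via CCF4 fluorescence after 2 h RT. EC50 from Hill fits, normalized to R1881 at 30 nM.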
For orientation: Quantitative high-throughput screening tests each substance at several concentrations.

For assay [2] the target is unchanged. The assay can be described thus: qHTS assay for small molecule antagonists of androgen receptor signaling (AID 588516; active = well fitted curve in the direction sought with a large enough effect in the signal ratio, with a control signal flat, not every such curve was filed as active; the % refers to the signal ratio; note: % is set by controls: 0 for no effect and ±100 for the full control effect). The procedure, abridged: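 AR-UAS-bla GripTite HEK 293 cells (2000/well) treated with compound titrations plus 10 nM R1881 for 16 h at 37C. Beta-lactamase read by CCF4 FRET (460/530 nm); IC50 from Hill fits, normalized to R1881 and DMSO control wells.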

Assay [3] is described as follows: qHTS assay for small molecule antagonists of peroxisome proliferator-activated receptor delta signaling (AID 588535; active = well fitted inhibition curve with a large enough effect in the signal ratio, with a control signal flat, not every such curve was filed as active; the % refers to the signal ratio;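 for max response: cells co-treated with a PPAR-delta agonist as stimulator during compound exposure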). To be noted: HEK293T PPARd-UAS-bla, beta-lactamase FRET ratio, 18 h; 460 nm channel. The procedure, abridged:
(§1)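 Beta-lactamase reporter read-out (405 nm excitation, 460/530 nm emission) after CCF4 loading for 2 hrs at RT. HEK293T PPAR-delta-UAS-bla cells, 2% charcoal/dextran FBS, compounds for 18 hrs at 37 C. Hill fit gave IC50 and efficacy.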

Assay [4] deals with Peroxisome proliferator-activated receptor delta (Homo sapiens) (UniProt Q03181). The assay is described as above. The procedure, abridged: as §1
Assay [5] is described as follows: NFAT Signaling Pathway (AID 444).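 Note: carbachol stimulus at about its EC50 of 1 µM final; % is set by controls: 0 for no effect and ±100 for the full control effect.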 As to conditions: Jurkat NFAT-bla M1, carbachol, beta-lactamase ratio, 5 h; at 17.2 µM (top of the series) unless noted. The procedure, abridged:
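Jurkat cells with NFAT-driven β-lactamase reporter and co-expressed M1 receptor, stimulated with carbachol (final 1 uM, ~EC50), compound titration, 5 h at 37 °C. CCF4 loaded 1 h at RT; 460/530 nm ratio gave %activity and AC50.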

A short description of assay [6]: Stat Signaling Pathway (AID 446).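 Note: ME-180 cervical cancer cells given 40 pM IL-6 alongside compound; SIE-controlled beta-lactamase reporter measured as 460/530 nm FRET emission ratio; % is set by controls: 0 for no effect and ±100 for the full control effect.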 To be noted: ME-180 (cervical carcinoma) SIE beta-lactamase reporter, IL-6 stimulated, 5 h; at 17.2 µM (top of the series) unless noted. The method, boiled down:
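Emission at 460 and 530 nm (excitation 405 nm) reports SIE-controlled beta-lactamase in ME-180 cells. Cells received compound with 40 pM IL-6 for 5 hrs at 37 C; data scaled between 300 pM IL-6 and 125 nM JAK-inhibitor controls.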

Assay [7] addresses Glucocorticoid receptor (Homo sapiens) (UniProt P04150). Description: GR-GFP Redistribution (AID 450;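 active = compounds whose dose series gives a full or clear partial fitted curve of increased nuclear translocation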; note: potency is the fitted concentration of half-maximal effect).

Chain of Peroxisome proliferator-activated receptor delta (Homo sapiens) (Q03181 whole entry, looked up): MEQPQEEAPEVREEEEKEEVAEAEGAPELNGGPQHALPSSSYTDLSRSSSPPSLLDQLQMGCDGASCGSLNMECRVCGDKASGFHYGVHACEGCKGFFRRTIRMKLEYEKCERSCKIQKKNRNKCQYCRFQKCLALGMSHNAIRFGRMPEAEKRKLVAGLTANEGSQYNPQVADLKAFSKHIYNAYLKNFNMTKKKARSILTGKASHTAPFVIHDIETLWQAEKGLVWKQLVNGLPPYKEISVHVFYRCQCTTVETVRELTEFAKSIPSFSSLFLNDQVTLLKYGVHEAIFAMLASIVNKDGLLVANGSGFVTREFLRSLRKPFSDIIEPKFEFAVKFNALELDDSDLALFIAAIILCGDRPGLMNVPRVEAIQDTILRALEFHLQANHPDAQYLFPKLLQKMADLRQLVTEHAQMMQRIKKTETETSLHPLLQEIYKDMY
Chain of Glucocorticoid receptor (Homo sapiens) (P04150 whole entry, looked up): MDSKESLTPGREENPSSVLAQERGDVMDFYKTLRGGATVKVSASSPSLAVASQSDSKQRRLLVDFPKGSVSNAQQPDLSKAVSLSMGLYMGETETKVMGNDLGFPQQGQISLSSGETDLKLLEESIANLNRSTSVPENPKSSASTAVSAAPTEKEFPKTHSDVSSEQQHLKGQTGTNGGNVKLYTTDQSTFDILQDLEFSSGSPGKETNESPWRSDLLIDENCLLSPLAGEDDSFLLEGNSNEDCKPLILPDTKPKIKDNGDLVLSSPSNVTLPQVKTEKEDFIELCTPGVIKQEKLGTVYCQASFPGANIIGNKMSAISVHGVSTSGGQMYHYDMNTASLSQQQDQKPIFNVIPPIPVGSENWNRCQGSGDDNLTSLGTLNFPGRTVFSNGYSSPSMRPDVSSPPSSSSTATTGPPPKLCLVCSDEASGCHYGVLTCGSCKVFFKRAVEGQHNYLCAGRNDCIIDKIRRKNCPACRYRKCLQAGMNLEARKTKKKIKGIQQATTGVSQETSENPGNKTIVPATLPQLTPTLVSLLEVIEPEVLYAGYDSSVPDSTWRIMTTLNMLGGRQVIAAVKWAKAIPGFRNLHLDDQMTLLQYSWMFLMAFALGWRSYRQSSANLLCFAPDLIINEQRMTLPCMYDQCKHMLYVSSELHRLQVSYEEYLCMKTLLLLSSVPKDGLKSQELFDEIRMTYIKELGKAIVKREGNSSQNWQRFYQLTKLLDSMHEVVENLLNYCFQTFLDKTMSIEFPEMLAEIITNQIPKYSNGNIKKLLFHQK
Chain of Androgen receptor (Homo sapiens) (P10275 whole entry, looked up): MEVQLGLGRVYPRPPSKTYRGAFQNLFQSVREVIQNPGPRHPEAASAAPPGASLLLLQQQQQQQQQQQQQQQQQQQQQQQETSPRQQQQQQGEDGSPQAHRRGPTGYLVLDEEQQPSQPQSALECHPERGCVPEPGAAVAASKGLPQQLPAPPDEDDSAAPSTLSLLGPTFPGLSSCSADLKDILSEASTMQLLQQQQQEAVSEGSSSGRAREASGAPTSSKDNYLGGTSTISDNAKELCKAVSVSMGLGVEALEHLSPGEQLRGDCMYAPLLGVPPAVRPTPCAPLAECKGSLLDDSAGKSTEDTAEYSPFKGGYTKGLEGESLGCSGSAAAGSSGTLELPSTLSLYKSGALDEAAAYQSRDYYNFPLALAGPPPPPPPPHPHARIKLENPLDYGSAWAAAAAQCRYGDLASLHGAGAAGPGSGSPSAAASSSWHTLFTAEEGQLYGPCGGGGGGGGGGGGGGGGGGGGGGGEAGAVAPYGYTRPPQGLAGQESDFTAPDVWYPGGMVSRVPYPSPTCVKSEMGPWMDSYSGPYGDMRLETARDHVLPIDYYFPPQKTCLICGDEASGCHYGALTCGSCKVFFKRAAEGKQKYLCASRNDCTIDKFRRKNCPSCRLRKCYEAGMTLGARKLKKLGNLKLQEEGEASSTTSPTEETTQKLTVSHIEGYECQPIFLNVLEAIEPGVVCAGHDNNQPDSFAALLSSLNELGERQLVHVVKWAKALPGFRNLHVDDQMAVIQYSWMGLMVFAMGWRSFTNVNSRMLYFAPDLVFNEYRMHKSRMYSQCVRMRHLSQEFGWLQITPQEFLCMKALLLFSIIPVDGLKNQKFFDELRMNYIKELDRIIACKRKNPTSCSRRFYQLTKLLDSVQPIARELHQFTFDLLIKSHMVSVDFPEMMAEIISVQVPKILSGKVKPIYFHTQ

For the compound `CN(C)c1ccc(C2(c3ccc(N(C)C)cc3)OC(=O)c3cc(N(C)C)ccc32)cc1`, the activation in assay [1] is 19.5% (inactive). The call in assay [2] and in assay [4] was inactive. The max response in assay [3] is -30.7%.

Consider `O=C=Nc1ccc(Cc2ccc(N=C=O)cc2)cc1`, for which the max response in assay [3] is -20% and 23.7%. In assay [4], the outcome was inactive.

With `COCCNc1oc(-c2ccc(F)cc2)nc1C#N`, in assay [5], the activity change, negative = inhibition was 7.25% (inactive). Also, the activity, negative = inhibition in assay [6] is -2.97% (inactive). In addition, the Potency in assay [7] was > 20.6 µM (inactive).

For the compound `CCOC(=O)CSC1=C(C#N)C(c2ccc(OC)cc2)C2=C(CC(C)(C)CC2=O)N1` (stereo unspecified), the activity change, negative = inhibition in assay [5] was 7.5% (inactive). For the same compound, the activity, negative = inhibition in assay [6] is -4.41% (inactive). Further, the Potency in assay [7] was > 20.6 µM (inactive).

Take `COc1cc(C2C(C#N)=C(N)Oc3cc(C)n(CCc4ccccc4)c(=O)c32)cc2c1OCO2` (stereo unspecified): in assay [5], the activity change, negative = inhibition was -4.95% (inactive). Also, in assay [6], the activity, negative = inhibition is -6.08% (inactive). For the same compound, in assay [7], the Potency is > 20.6 µM (inactive).

Consider `COc1ccc(-c2nn3c(C4CCCCC4)nnc3s2)cc1OC`, for which the activity change, negative = inhibition in assay [5] is -3.44% (inactive). In assay [6], the activity, negative = inhibition is 16.5% (inactive). Also, the Potency in assay [7] was > 20.6 µM (inactive).

As for `CCCSC1=C(C#N)C(c2ccc(OC)cc2)C2=C(CC(C)(C)CC2=O)N1` (stereo unspecified), the activity change, negative = inhibition in assay [5] was -24.7% (inactive). Also, the activity, negative = inhibition in assay [6] was -13% (inactive). In addition, the Potency in assay [7] was > 20.6 µM (inactive).

With `CC(C)(C)C1=Nn2c(nnc2-c2ccco2)SC1`, in assay [5], the activity change, negative = inhibition was 11.1% (inactive). In assay [6], the activity, negative = inhibition was 8.01% (inactive). Further, in assay [7], the Potency was > 20.6 µM (inactive).

For `Cc1nc2c(o1)CCc1ccccc1C2N1CCN(C)CC1` (stereo unspecified), in assay [5], the activity change, negative = inhibition was -82.4% (active). The activity, negative = inhibition in assay [6] is 3.94% (inactive). The Potency in assay [7] was > 20.6 µM (inactive).

With `CCC(C(=O)Nc1nccs1)(C(F)(F)F)C(F)(F)F`, the activity change, negative = inhibition in assay [5] is 11.5% (inactive). In addition, the activity, negative = inhibition in assay [6] is -9.76% (inactive). The Potency in assay [7] is > 20.6 µM (inactive).

Regarding `NC(=O)CSc1nnc2n(-c3ccccc3)c(=O)c3c4c(sc3n12)CCCCC4`, the activity change, negative = inhibition in assay [5] was -30% (inactive). Further, the activity, negative = inhibition in assay [6] was 9.67% (inactive). Besides, the Potency in assay [7] was > 20.6 µM (inactive).

Take `COc1cccc(-c2nnc3sc(-c4ccc(C)cc4)nn23)c1`: in assay [5], the activity change, negative = inhibition was -10.2% (inactive). The activity, negative = inhibition in assay [6] is 1.68% (inactive). Besides, in assay [7], the Potency is > 20.6 µM (inactive).
